“And” between values parts separate entries of the source, which are not always exact repeats. Equal entries are not always repeated. The source made the active and inactive calls.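 The calls were made as follows, unless noted: active = thallium flux through the channel raised or lowered by more than 3 SD from vehicle-only wells, actives on both sides; inactive = the rest.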
Assays:
[1] = liver-stage malaria parasite growth inhibition, primary screen, cell-based, HepG2, luciferase luminescence, HepG2 viability (AID 624349; in the data active = parasite load remaining mostly below about 12%, no sharp cut-off; inactive = mostly above about 10%;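 also: 100% = mean of DMSO negative control wells on the same plate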); details: P. berghei liver stage in HepG2, luciferase luminescence, concentration not given here; parasite load remaining: stronger effect = lower value; viability: measured here: HepG2 viability without parasites
[2] = Cy5 fluorescence interference with SSB-bound oligo, artefact control for HCV NS3 helicase inhibitor project, biochemical, NIH Clinical Collection, E. coli SSB (AID 743268; call rule not given here)
[3] = test system: Hepatitis C virus NS3 helicase; experiment: HCV NS3 helicase inhibitors, primary screen, biochemical, fluorescence polarization, NIH Clinical Collection (AID 743270; call rule not given here); details: NS3 helicase binding to Cy5-dT15 DNA, stronger effect = higher value, concentration not given here
[4] = target: Single-stranded DNA-binding protein (Escherichia coli (strain K12)) (UniProt P0AGE0); experiment: E. coli SSB displacement from DNA, counter-screen for HCV NS3 helicase inhibitor project, biochemical, fluorescence polarization, NIH Clinical Collection (AID 743271; in the data active = inhibition above about 28%); details: stronger effect = higher value, concentration not given here
[5] = fluorescence interference in NS3h assay format, artefact control for HCV NS3 helicase inhibitor project, biochemical, NIH Clinical Collection (AID 743272; call rule not given here;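 also: HCV NS3 helicase with a Cy5 labelled single stranded DNA probe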); details: fluorescence interference counterscreen, stronger effect = lower value
[6] = modulation of C. elegans fzo-1 (AID 1259413; call rule not given here;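 also: fzo-1 mutant C. elegans worms in liquid wells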); details: C. elegans fzo-1 modulator screen, mean read-out; stronger effect = higher value
[7] = sensitizers of A549 cells to miR-34 induction, primary screen, imaging, A549 dox-inducible miR-34, nuclei and caspase counts (AID 1347080;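 active = compounds whose cell count with miR-34 switched on is under 0.7 times the count with it off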); details: A549 miR-34 inducible, Hoechst nuclei count, 48 h
F380Y = experiment: modulators of BK channel variants, profiling panel, selectivity assay, cell-based, U2OS BacMam, thallium flux, beta subunits (AID 1259406); details: at 30 µM;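 also: initial slope of Thallos dye fluorescence rise after thallium is added; log ratio against the mean of 0.3% DMSO vehicle wells on the same plate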
F380Y/beta1 = experiment: as above; details: at 30 µM
F380Y/beta2Delta = experiment: as above; details: at 30 µM
F380Y/beta4 = experiment: as above; details: at 30 µM
[8] = target: Calcium-activated potassium channel subunit alpha-1 (Homo sapiens) + Leucine-rich repeat-containing protein 26 (Homo sapiens) (UniProt Q12791+Q2I0M4); experiment: as above; details: F380Y/Slo1WT/gamma1, at 30 µM
Chain of Calcium-activated potassium channel subunit alpha-1 (Homo sapiens) + Leucine-rich repeat-containing protein 26 (Homo sapiens) (Q2I0M4 whole entry, looked up, one chain of several): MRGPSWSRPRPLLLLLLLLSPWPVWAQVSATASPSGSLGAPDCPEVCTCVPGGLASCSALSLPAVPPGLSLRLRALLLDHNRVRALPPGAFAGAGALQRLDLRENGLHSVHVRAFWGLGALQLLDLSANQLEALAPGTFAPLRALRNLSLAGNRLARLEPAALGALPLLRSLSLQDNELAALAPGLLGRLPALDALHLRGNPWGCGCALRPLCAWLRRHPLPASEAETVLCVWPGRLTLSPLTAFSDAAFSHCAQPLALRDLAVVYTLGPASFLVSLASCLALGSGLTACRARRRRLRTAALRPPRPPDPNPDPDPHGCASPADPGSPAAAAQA

R275C = experiment: as above; details: at 30 µM
R275C/beta1 = experiment: as above; details: at 30 µM
R275C/beta2Delta = experiment: as above; details: at 30 µM
R275C/beta4 = experiment: as above; details: at 30 µM
R275C/Slo1WT/beta2 = experiment: as above; details: at 30 µM
[9] = differential killing of epithelial or mesenchymal cells, primary screen, imaging, PC-3E GFP, TEM4-18 mCherry, co-culture (AID 1345086;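 active = compounds killing one labelled cell type while sparing the other, by normalised counts and ratio limits, not self-fluorescent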;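 also: cells exposed to compound for 72 h before imaging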;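 as to red/green cell ratio (normalised): normalised mesenchymal count divided by normalised epithelial count so high means epithelial killing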); details: imaging cell counts, at 1 µM
[10] = survival rescue of mitochondrial mutant cells in low glucose, primary screen, MELAS cybrids, Rieske KO mouse fibroblasts, CellTiter-Glo (AID 1508586;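 active = mean z-score across replicates of 1.96 or higher in either the MELAS or the Rieske mutant cell line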;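 also: z relative to plate mean and SD of compound and empty wells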)
[11] = stronger effect = lower value, cell number ratio, induced over uninduced
[12] = measured here: relative caspase fold change +Dox/-Dox
[13] = measured here: total cells with miR-34 induction, stronger effect = lower value
[14] = measured here: total cells without miR-34 induction

CNC(=O)Oc1ccc2c(c1)[C@]1(C)CCN(C)C1N2C (some centres undefined)
10600: cell count [7, 14]
1.81: fold change [7, 12]
inactive: parasite load remaining [1] 98.8% | fluorescence ratio [2] 1.1 | inhibition [3] 5.94% | inhibition [4] -0.1% | fluorescence ratio [5] 1.08 | mean signal [6] 259 | fold change [7, 11] 0.976 | log fold change Tl+ flux (F380Y) -0.0388 | log fold change Tl+ flux (F380Y/beta1) -0.0363 | log fold change Tl+ flux (F380Y/beta2Delta) -0.00825 | log fold change Tl+ flux (F380Y/beta4) 0.000651 | log fold change Tl+ flux [8] 0.0144 | log fold change Tl+ flux (R275C) -0.0205 | log fold change Tl+ flux (R275C/beta1) 0.00244 | log fold change Tl+ flux (R275C/beta2Delta) -0.0145 | log fold change Tl+ flux (R275C/beta4) 0.023 | log fold change Tl+ flux (R275C/Slo1WT/beta2) -0.0113
10400: cell count [7, 13]
84.5%: viability [1]

COc1cc(/C=C/c2ccc(O)cc2)cc(OC)c1
inactive: parasite load remaining [1] 117% | fluorescence ratio [2] 0.96 | inhibition [3] 5.94% | inhibition [4] 9.14% | fluorescence ratio [5] 0.99 | mean signal [6] 227 | log fold change Tl+ flux (R275C/beta2Delta) -0.000996 | log fold change Tl+ flux (R275C/beta4) 0.05
active: log fold change Tl+ flux (F380Y) -1.03 | log fold change Tl+ flux (F380Y/beta1) -0.986 | log fold change Tl+ flux (F380Y/beta2Delta) -1.01 | log fold change Tl+ flux (F380Y/beta4) -0.813 | log fold change Tl+ flux [8] -0.744 | log fold change Tl+ flux (R275C) -0.927 | log fold change Tl+ flux (R275C/beta1) -0.11 | log fold change Tl+ flux (R275C/Slo1WT/beta2) -0.108
70.6%: viability [1]

O=C(O[C@H]1[C@H](Oc2ccccc2COC(=O)C2(O)C=CCCC2=O)O[C@H](CO)[C@@H](O)[C@@H]1O)c1ccccc1 (some centres undefined)
72.8%: viability [1]
inactive: parasite load remaining [1] 48.8% | fluorescence ratio [2] 1 | inhibition [3] -0.22% | inhibition [4] -2.76% | fluorescence ratio [5] 0.99 | mean signal [6] 249 | log fold change Tl+ flux (F380Y) 0.0202 | log fold change Tl+ flux (F380Y/beta1) 0.0124 | log fold change Tl+ flux (F380Y/beta2Delta) -0.0274 | log fold change Tl+ flux (F380Y/beta4) 0.0177 | log fold change Tl+ flux [8] -0.0394 | log fold change Tl+ flux (R275C) 0.00346 | log fold change Tl+ flux (R275C/beta1) 0.0475 | log fold change Tl+ flux (R275C/beta2Delta) 0.0175 | log fold change Tl+ flux (R275C/beta4) 0.0193 | log fold change Tl+ flux (R275C/Slo1WT/beta2) 0.0101

CCC1=C[C@H]2CN(C1)Cc1c([nH]c3ccccc13)[C@@](C(=O)OC)(c1cc3c(cc1OC)N(C)[C@H]1[C@@](O)(C(=O)OC)[C@H](OC(C)=O)[C@]4(CC)C=CCN5CC[C@]31[C@@H]54)C2
inactive: parasite load remaining [1] 32.2% | inhibition [3] -1.98% | inhibition [4] 9.91% | mean signal [6] 244 | log fold change Tl+ flux (F380Y) 0.0913 | log fold change Tl+ flux (F380Y/beta1) 0.0236 | log fold change Tl+ flux (F380Y/beta2Delta) 0.0207 | log fold change Tl+ flux (F380Y/beta4) 0.0427 | log fold change Tl+ flux [8] -0.0112 | log fold change Tl+ flux (R275C/beta1) 0.0456 | log fold change Tl+ flux (R275C/beta2Delta) 0.0329 | log fold change Tl+ flux (R275C/beta4) 0.0723
active: fluorescence ratio [2] 0.8 | fluorescence ratio [5] 0.78 | log fold change Tl+ flux (R275C) -0.149 | log fold change Tl+ flux (R275C/Slo1WT/beta2) 0.104
76.8%: viability [1]

O=c1c(O[C@@H]2O[C@H](CO)[C@@H](O)[C@H](O)[C@H]2O)c(-c2ccc(O)c(O)c2)oc2cc(O)cc(O)c12
inactive: parasite load remaining [1] 52.7% | fluorescence ratio [2] 0.86 | inhibition [3] 2.77% | inhibition [4] 12.2% | fluorescence ratio [5] 0.99 | mean signal [6] 249 | log fold change Tl+ flux (F380Y) -0.0619 | log fold change Tl+ flux (F380Y/beta1) 0.0645 | log fold change Tl+ flux (F380Y/beta2Delta) -0.0137 | log fold change Tl+ flux (F380Y/beta4) -0.0759 | log fold change Tl+ flux [8] 0.0381 | log fold change Tl+ flux (R275C) 0.0103 | log fold change Tl+ flux (R275C/beta1) 0.0316 | log fold change Tl+ flux (R275C/beta2Delta) 0.0226 | log fold change Tl+ flux (R275C/beta4) 0.0307 | log fold change Tl+ flux (R275C/Slo1WT/beta2) -0.0065
69.6%: viability [1]

CCCc1nc(C(C)(C)O)c(C(=O)O)n1Cc1ccc(-c2ccccc2-c2nn[nH]n2)cc1
2.28 and 0.39: fold change [7, 12]
9480 and 8420: cell count [7, 13]
1.22: normalised cell number ([9]; measured here: mesenchymal TEM4-18 mCherry cell survival)
-0.184: z-score ([10]; Rieske KO mouse fibroblast survival, CellTiter-Glo 72 h)
inactive: parasite load remaining [1] 103% | fluorescence ratio [2] 1.02 | inhibition [3] 1.19% | inhibition [4] -0.1% | fluorescence ratio [5] 0.93 | red/green cell ratio (normalised) ([9]; actives lie on both sides, counts scaled to control wells, 1 = unselective) 1.01 | fold change [7, 11] 0.897 and 0.859 | z-score ([10]; MELAS cybrid survival, CellTiter-Glo 48 h, stronger effect = higher value) 0.347 | log fold change Tl+ flux (F380Y) -0.0187 | log fold change Tl+ flux (F380Y/beta1) 0.00703 | log fold change Tl+ flux (F380Y/beta2Delta) 0.0323 | log fold change Tl+ flux (F380Y/beta4) -0.0244 | log fold change Tl+ flux [8] 0.0466 | log fold change Tl+ flux (R275C) 0.0686 | log fold change Tl+ flux (R275C/beta1) 0.00561 | log fold change Tl+ flux (R275C/beta2Delta) 0.0191 | log fold change Tl+ flux (R275C/beta4) -0.0131 | log fold change Tl+ flux (R275C/Slo1WT/beta2) -0.0157
10600 and 9810: cell count [7, 14]
69%: viability [1]
1.21: normalised cell number ([9]; measured here: epithelial PC-3E GFP cell survival)

Reference: PubChem BioAssay
